29 molecules from the supplement of paper PMC13380429 can be followed below.

For assay [1], the system named is Vero E6 infected with SARS-CoV-2. In words: morphology score (similarity to uninfected cells); higher = more like uninfected cells. As to conditions: 24 h.
Assay [2] has the same test system. In words: SARS-CoV-2 infection rate relative to infected DMSO; higher = more infection, active = 60 or less. The following applies: 24 h.

As for `O=C(O)CCc1ccc(NCc2cccc3c2CCCN3CCOc2ccccc2)cc1F` (10 µM), the morphology score in assay [1] is -0.0144. Also, the SARS-CoV-2 infection rate in assay [2] was 110% (inactive).

For the molecule `N#CC(c1ccccc1)(c1ccccc1)c1ccccc1Cl` (10 µM), the morphology score in assay [1] turned out to be 0.164. For the same molecule, in assay [2], the SARS-CoV-2 infection rate was 89% (inactive).

The molecule `O=C(/C=C/c1ccc(O)c(O)c1)O[C@H](Cc1ccc(O)c(O)c1)C(=O)O` [rosmarinic-acid] (10 µM) had a morphology score in assay [1] of 0.152. Also, the SARS-CoV-2 infection rate in assay [2] is 94.5% (inactive).

Take `O=C1Nc2ccc(I)cc2C1=Cc1cc(Br)c(O)c(Br)c1` (10 µM): the morphology score in assay [1] was 0.384. Further, the SARS-CoV-2 infection rate in assay [2] is 98.5% (inactive).

Consider `CN1CCCN=C1/C=C/c1cccs1` [pyrantel-pamoate] (10 µM), for which the morphology score in assay [1] stood at 0.103. Moreover, in assay [2], the SARS-CoV-2 infection rate was 93.5% (inactive).

In turn, `c1ccc2c(CCNc3ccc(Nc4ccncc4)cc3)c[nH]c2c1` [serdemetan] (10 µM) yielded a morphology score in assay [1] of 0.933. Besides, in assay [2], the SARS-CoV-2 infection rate was 37.5% (active).

The molecule `COc1ccc2c(OCc3nnc4ccc(-c5ccccc5)nn34)ccnc2c1` (10 µM) gave a morphology score in assay [1] of 0.0318. The SARS-CoV-2 infection rate in assay [2] is 110% (inactive).

In turn, `CN(C)c1cc(CNCC(C)(C)C)c(O)c2c1C[C@H]1C[C@H]3[C@H](N(C)C)C(O)=C(C(N)=O)C(=O)[C@@]3(O)C(O)=C1C2=O` [omadacycline] (10 µM) displayed a morphology score in assay [1] of 0.179. In addition, in assay [2], the SARS-CoV-2 infection rate was 97.5% (inactive).

In the case of `CC[C@]1(O)C[C@@H]2CN(CCc3c([nH]c4ccccc34)[C@@](C(=O)OC)(c3cc4c(cc3OC)N(C)[C@H]3[C@@](O)(C(N)=O)[C@H](O)[C@]5(CC)C=CCN6CC[C@]43[C@@H]65)C2)C1` [vindesine] (10 µM), the morphology score in assay [1] was -0.107. Also, the SARS-CoV-2 infection rate in assay [2] is 103% (inactive).

Consider `CN1C(=O)CCS(=O)(=O)C1c1ccc(Cl)cc1` (stereo not drawn) [chlormezanone] (10 µM), for which the morphology score in assay [1] was -0.0968. Besides, the SARS-CoV-2 infection rate in assay [2] is 117% (inactive).

In assay [1], `CC(C)(S)C(N)C(=O)O` (stereo in doubt) [penicillamine-(racemic)] (10 µM) displayed a morphology score of 0.0971. Further, the SARS-CoV-2 infection rate in assay [2] was 100% (inactive).

In assay [1], `CC(C)(C)c1cc(NC(=O)Nc2ccc(-c3cn4c(n3)sc3cc(OCCN5CCOCC5)ccc34)cc2)no1` [quizartinib] (10 µM) came in with a morphology score of 0.177. The SARS-CoV-2 infection rate in assay [2] was 97.5% (inactive).

`Clc1ccc(N2CCN(Cc3c[nH]c4ncccc34)CC2)cc1` (10 µM): the morphology score in assay [1] was -0.0196. In addition, the SARS-CoV-2 infection rate in assay [2] was 108% (inactive).

In assay [1], `O=c1ccn([C@@H]2O[C@H](COP(=O)(O)OP(=O)(O)OP(=O)(O)O)[C@@H](O)[C@H]2O)c(=O)[nH]1` (10 µM) returned a morphology score of 0.267. Moreover, in assay [2], the SARS-CoV-2 infection rate was 97% (inactive).

Turning to `CNC[C@H](O)[C@@H](O)[C@H](O)[C@H](O)CO` [meglumine] (10 µM), the morphology score in assay [1] was -0.00131. Moreover, the SARS-CoV-2 infection rate in assay [2] is 104% (inactive).

With `Clc1ccc2c(NCCNc3ccnc4cc(Cl)ccc34)ccnc2c1` (10 µM), the morphology score in assay [1] was 0.0758. The SARS-CoV-2 infection rate in assay [2] is 108% (inactive).

In the case of `OC[C@H]1NC[C@@H](O)[C@@H](O)[C@@H]1O` [1-deoxymannojirimycin] (10 µM), the morphology score in assay [1] was -0.0915. Moreover, the SARS-CoV-2 infection rate in assay [2] was 102% (inactive).

Turning to `COc1ccc(-c2cc(=O)c3c(O)cc(O[C@@H]4O[C@H](CO[C@@H]5O[C@@H](C)[C@H](O)[C@@H](O)[C@H]5O)[C@@H](O)[C@H](O)[C@H]4O)cc3o2)cc1O` [diosmin] (10 µM), in assay [1], the morphology score was -0.119. Also, in assay [2], the SARS-CoV-2 infection rate is 106% (inactive).

The molecule `CNC(=O)ON(C(C)=O)C(=O)NC` [caracemide] (10 µM) came in with a morphology score in assay [1] of 0.0974. In assay [2], the SARS-CoV-2 infection rate was 104% (inactive).

Turning to `CC(=O)CC/C=C(\C)CC/C=C(\C)CC/C=C(\C)CCC=C(C)C` [teprenone] (10 µM), the morphology score in assay [1] is 0.0677. In assay [2], the SARS-CoV-2 infection rate is 101% (inactive).

In assay [1], `NC[C@H]1O[C@H](O[C@H]2[C@H](O)[C@@H](O[C@H]3O[C@H](CO)[C@@H](O)[C@H](N)[C@H]3O)[C@H](N)C[C@@H]2N)[C@H](O)[C@@H](O)[C@@H]1O` [kanamycin] (10 µM) displayed a morphology score of 0.227. Besides, in assay [2], the SARS-CoV-2 infection rate was 100% (inactive).

Regarding `NC(=O)N1c2ccccc2C=Cc2ccccc21` [carbamazepine] (10 µM), the morphology score in assay [1] is -0.0216. Besides, the SARS-CoV-2 infection rate in assay [2] is 108% (inactive).

With `CC(C)(Sc1ccc(CCN(CCCCC2CCCCC2)C(=O)NC2CCCCC2)cc1)C(=O)O` (10 µM), in assay [1], the morphology score was 0.13. The SARS-CoV-2 infection rate in assay [2] was 117% (inactive).

`CCOC(=O)Nc1ccc2c(c1)N(C(=O)CCN(CC)CC)c1ccccc1S2` [ethacizin] (10 µM) registered a morphology score in assay [1] of 0.00909. For the same molecule, the SARS-CoV-2 infection rate in assay [2] is 112% (inactive).

In assay [1], `Ic1cncc(OC[C@@H]2CCN2)c1` (10 µM) displayed a morphology score of 0.114. The SARS-CoV-2 infection rate in assay [2] is 101% (inactive).

`O=Nc1c(-c2c(O)[nH]c3cc(Br)ccc23)[nH]c2ccccc12` [GSK-3-inhibitor-IX] (0.833333 µM) yielded a morphology score in assay [1] of -0.0517. Besides, the SARS-CoV-2 infection rate in assay [2] was 67% (inactive).

On to `C[C@@H]1C[C@H]2[C@@H]3CCC4=CC(=O)C=C[C@]4(C)[C@@]3(Cl)[C@@H](O)C[C@]2(C)[C@@]1(OC(=O)c1ccco1)C(=O)CCl` (10 µM), for which, in assay [1], the morphology score was determined as 0.481. The SARS-CoV-2 infection rate in assay [2] was 78% (inactive).

Turning to `Cn1c(N2CCCCS2(=O)=O)nc(C(=O)NCc2ccc(F)cc2)c(O)c1=O` (10 µM), in assay [1], the morphology score came out at 0.046. Further, in assay [2], the SARS-CoV-2 infection rate was 104% (inactive).

`C[C@H](C[C@H](N)C(=O)O)C(=O)O` (10 µM) registered a morphology score in assay [1] of 0.0497. For the same molecule, the SARS-CoV-2 infection rate in assay [2] is 108% (inactive).
